Test systems include NCI-H226 lung; NCI-H322M lung; HOP-62 NSCLC; NCI-H460 lung; HOP-92 NSCLC; NCI-H522 lung; A549/ATCC NSCLC; 786-0 renal; COLO 205 colon.
Assay in all cases: NCI-60 one-dose screen, 48 h (100 = growth as untreated, 0 = no growth, -100 = all killed)
What all share (details): 10 µM unless noted

SMILES strings stand for the structures. The panel holds about 83,000 compounds, 20% with a hit somewhere; the sample as a whole holds those more often.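 96-well plates, one dose, 48 hours. Percent growth reported; active if below 10.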 Calls of active or inactive are those of the source.

For `N#Cc1c(NCc2ccccc2I)sc2c1CCCCC2`, the growth is 87.5% (inactive) with NCI-H226 lung; 89.9% (inactive) in the experiment with NCI-H322M lung; 91.3% (inactive) with HOP-62 NSCLC; 96.7% (inactive) in the experiment with NCI-H460 lung; 88.8% (inactive) in the experiment with HOP-92 NSCLC; 86.7% (inactive) in the experiment on NCI-H522 lung. Also, the growth was 85.7% (inactive) with A549/ATCC NSCLC, 90% (inactive) in the experiment on 786-0 renal and 108% (inactive) in the experiment on COLO 205 colon.
On to `O=S(=O)(NCCNc1nccc(-c2c(-c3cccc(F)c3)nc3sccn23)n1)c1ccc(Br)cc1`, for which the growth with NCI-H226 lung is 41.2% (inactive); with NCI-H322M lung, 61% (inactive); in the experiment with HOP-62 NSCLC it was 83.3% (inactive); with NCI-H460 lung it was 27.8% (inactive); in the experiment on HOP-92 NSCLC it was 76.7% (inactive); in the experiment with NCI-H522 lung it was 62.6% (inactive). The values for the growth with A549/ATCC NSCLC, in the experiment with 786-0 renal and in the experiment with COLO 205 colon were 34.1% (inactive), 50.6% (inactive) and 36.4% (inactive), respectively.
Take `Nc1c(C(=O)Nc2ccnc3ccccc23)sc2nc3c(cc12)CN(Cc1ccccc1)CC3`: the growth with NCI-H226 lung was 53.1% (inactive); with NCI-H322M lung it was 90.3% (inactive); with HOP-62 NSCLC, 111% (inactive); in the experiment with NCI-H460 lung, 87.4% (inactive); with HOP-92 NSCLC it was 66.7% (inactive); with NCI-H522 lung, 70.1% (inactive). For the same compound, the growth with A549/ATCC NSCLC is 85.1% (inactive); in the experiment with 786-0 renal it was 66.3% (inactive); in the experiment on COLO 205 colon it was 97.3% (inactive).
Regarding `CNC(=O)c1cccc(Cn2nc(C)c(NC(=O)c3ccc(COc4ccc(C(F)(F)F)cc4C)cc3)c2C)c1`, the growth in the experiment on NCI-H226 lung was 44.6% (inactive); in the experiment on NCI-H322M lung, 88% (inactive); with HOP-62 NSCLC, 46.3% (inactive); in the experiment with NCI-H460 lung, 47.7% (inactive); in the experiment with HOP-92 NSCLC it was 80% (inactive); in the experiment with NCI-H522 lung, 33% (inactive). The growth was 31.1% (inactive) in the experiment on A549/ATCC NSCLC, 54.8% (inactive) in the experiment on 786-0 renal and 42.7% (inactive) in the experiment with COLO 205 colon.
As for `CN1CCN(C(=O)[C@]23CCC(C)(C)C[C@H]2C2=CC[C@@H]4[C@@]5(C)C/C(=C/c6cccnc6)C(=O)C(C)(C)[C@@H]5CC[C@@]4(C)[C@]2(C)CC3)CC1`, the growth with NCI-H226 lung is 79.7% (inactive); in the experiment with NCI-H322M lung it was 96.3% (inactive); in the experiment with HOP-62 NSCLC it was 85.2% (inactive); with NCI-H460 lung, 31.9% (inactive); in the experiment with HOP-92 NSCLC it was 40.7% (inactive); in the experiment on NCI-H522 lung, 49.4% (inactive). Moreover, the growth was 47% (inactive) in the experiment on A549/ATCC NSCLC, 73.7% (inactive) with 786-0 renal and 42.9% (inactive) in the experiment on COLO 205 colon.
For `CCNc1nc2cc(Nc3ccnc4cc(Cl)ccc34)ccc2o1`, the growth in the experiment with NCI-H322M lung was 92.9% (inactive); in the experiment with HOP-62 NSCLC it was 75% (inactive); in the experiment with NCI-H460 lung, 58% (inactive); in the experiment on HOP-92 NSCLC it was 56.8% (inactive); in the experiment on NCI-H522 lung it was 61.9% (inactive); in the experiment on A549/ATCC NSCLC it was 67.7% (inactive). The growth in the experiment on 786-0 renal was 81.7% (inactive); in the experiment on COLO 205 colon, 72.2% (inactive).
For `COc1ccc(C(=O)/C=C/c2cc3ccccc3n3nnnc23)cc1`, the growth in the experiment on NCI-H226 lung is 105% (inactive); in the experiment on NCI-H322M lung, 103% (inactive); in the experiment with HOP-62 NSCLC, 103% (inactive); with NCI-H460 lung it was 112% (inactive); in the experiment on HOP-92 NSCLC, 109% (inactive); in the experiment on NCI-H522 lung it was 94% (inactive). The growth with A549/ATCC NSCLC is 105% (inactive); in the experiment with 786-0 renal, 91.4% (inactive); in the experiment with COLO 205 colon, 122% (inactive).
As for `COc1ccc(Cc2cnc(NC(=O)c3ccc4c(c3)OCCO4)s2)cc1`, the growth with NCI-H226 lung was 1.86% (active); in the experiment on NCI-H322M lung it was 41.3% (inactive); in the experiment with HOP-62 NSCLC, 29.1% (inactive); in the experiment on NCI-H460 lung it was 6.33% (active); with HOP-92 NSCLC it was 57.8% (inactive); in the experiment with NCI-H522 lung, -2.66% (active). The growth in the experiment on A549/ATCC NSCLC was 16.1% (inactive); in the experiment with 786-0 renal it was 26.6% (inactive); in the experiment with COLO 205 colon, -6.28% (active).
`COc1cc2nc(-c3ccc(Cl)cc3)cc(OCCCN3CCOCC3)c2cc1OC`: the growth in the experiment on NCI-H226 lung was -7.3% (active); with NCI-H322M lung it was 57.4% (inactive); in the experiment with HOP-62 NSCLC it was 60.1% (inactive); in the experiment on NCI-H460 lung, 21.6% (inactive); with HOP-92 NSCLC, 19.3% (inactive); in the experiment on NCI-H522 lung it was 21.6% (inactive). The growth in the experiment on A549/ATCC NSCLC is 29.9% (inactive); in the experiment on 786-0 renal, 67.5% (inactive).
Consider `C=C1C(=O)O[C@H]2[C@H]1CC/C(COC(=O)NCC(C)c1ccc(CC(C)C)cc1)=C\CC[C@@]1(C)O[C@@H]21` (stereo not given in full), for which the growth is 87% (inactive) in the experiment on NCI-H322M lung; 82.2% (inactive) with HOP-62 NSCLC; 19.7% (inactive) with NCI-H460 lung; -33.3% (active) in the experiment with HOP-92 NSCLC; -64.1% (active) in the experiment with NCI-H522 lung; 73% (inactive) with A549/ATCC NSCLC. Moreover, the growth in the experiment with 786-0 renal is -87.7% (active); with COLO 205 colon, -50.3% (active).
In the case of `COc1ccc(C(=O)Nc2cccc(C3CCc4c(cc(OC)c(OC)c4OC)O3)c2)cc1` (stereo not given), the growth with NCI-H226 lung was 30.1% (inactive); in the experiment with NCI-H322M lung, 75.9% (inactive); with HOP-62 NSCLC, 39.8% (inactive); with NCI-H460 lung it was 25.7% (inactive); in the experiment on HOP-92 NSCLC, 61.3% (inactive); in the experiment with NCI-H522 lung, 42.7% (inactive). In addition, the growth with A549/ATCC NSCLC is 43.4% (inactive); with 786-0 renal it was 68.7% (inactive); with COLO 205 colon, 67.9% (inactive).
As to `NS(=O)(=O)c1ccc(CCN2C(=O)C3C(C2=O)C2(Cl)C(Cl)=C(Cl)C3(Cl)C2(Cl)Cl)cc1` (stereo not given), the growth was 101% (inactive) in the experiment with NCI-H226 lung; 104% (inactive) in the experiment with NCI-H322M lung; 104% (inactive) in the experiment on HOP-62 NSCLC; 104% (inactive) in the experiment with NCI-H460 lung; 47.6% (inactive) with HOP-92 NSCLC; 91% (inactive) with NCI-H522 lung. Moreover, the growth was 101% (inactive) with A549/ATCC NSCLC, 95.3% (inactive) in the experiment on 786-0 renal and 108% (inactive) in the experiment with COLO 205 colon.

These data come from PubChem BioAssay (NCI).
